Laboratory results reported in PubChem BioAssay (NCI).
Compounds without any hit were thinned out: in the full panel of roughly 79,000, 15% have a hit. Activity calls are given as the source filed them. Rule as the data show it: active = growth inhibition above about 70%; inactive = the rest.

Key:
[1] = NCI Yeast Anticancer Drug Screen. Data for the rad52 strain (AID 147);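 also: 0% = growth of vehicle-treated control cultures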; conditions: S. cerevisiae rad52 mutant growth inhibition, active compounds read high
Method in brief: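 Growth of repair-deficient yeast cells was compared between compound-treated and vehicle-treated cultures to give percent inhibition.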

[2] = NCI Yeast Anticancer Drug Screen. Data for the wt1 strain (AID 149);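 also: 0% = growth of vehicle-treated wt1 cultures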; conditions: S. cerevisiae wt1 strain (SPY 50644) growth inhibition, active compounds read high
Method in brief: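 Yeast wt1 strain exposed to compounds; growth inhibition measured relative to vehicle-treated controls.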

[3] = NCI Yeast Anticancer Drug Screen. Data for the rad50EPP+ strain (AID 151);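 also: 0% = growth of vehicle-treated control cultures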; conditions: S. cerevisiae rad50 mutant strain, active compounds read high
Method in brief: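 Measured: growth inhibition of rad50EPP+ yeast. Reference: vehicle-treated controls. Screen uses strains with defined genetic alterations in DNA damage repair or cell cycle control.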

[4] = NCI Yeast Anticancer Drug Screen. Data for the mgt1 strain (AID 153); conditions: S. cerevisiae mgt1 mutant growth inhibition, active compounds read high
Method in brief: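 Compounds were applied to mgt1 mutant yeast, and growth was then compared against vehicle-treated control cultures to give percent inhibition.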

[5] = NCI Yeast Anticancer Drug Screen. Data for the rad50 strain (AID 155);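 also: 0% = growth of vehicle-only cultures of the same strain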; conditions: S. cerevisiae rad50 strain growth inhibition, active compounds read high
Method in brief: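 Yeast carrying a defined DNA repair defect were exposed to test compounds, and growth was compared with vehicle-treated controls to give percent inhibition.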

[6] = NCI Yeast Anticancer Drug Screen. Data for the mec2-1 strain (AID 157); conditions: S. cerevisiae mec2-1 strain, active compounds read high
Method in brief: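 Compounds were applied to mec2-1 yeast cells. Their growth was then compared with that of vehicle-treated cultures to give growth inhibition.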

[7] = NCI Yeast Anticancer Drug Screen. Data for the rad14 strain (AID 159);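 also: 0% = growth of vehicle-treated control cultures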; conditions: S. cerevisiae rad14 strain growth inhibition, active compounds read high
Method in brief: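 Yeast cells carrying a defined DNA-repair defect were exposed to compounds, and growth inhibition was calculated relative to vehicle-treated control cultures.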

[8] = NCI Yeast Anticancer Drug Screen. Data for the sgs1 mgt1 strain (AID 161);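 also: 0% = growth of cultures given vehicle only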; conditions: S. cerevisiae sgs1 mgt1 strain, active compounds read high
Method in brief: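 Compounds are added to genetically altered yeast, and growth is compared with cultures given vehicle alone to give percent inhibition.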

[9] = NCI Yeast Anticancer Drug Screen. Data for the CLN2oe strain (AID 163);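 also: 0% = growth of vehicle-only control cultures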; conditions: S. cerevisiae CLN2oe strain, active compounds read high
Method in brief: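 Cells of an engineered yeast line with disturbed cell-cycle regulation are treated with compound. Inhibition of growth is then calculated relative to the vehicle-treated reference.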

[10] = NCI Yeast Anticancer Drug Screen. Data for the cln2 rad14 strain (AID 165);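 also: 0% = growth equal to vehicle treated cultures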; conditions: S. cerevisiae cln2 rad14 strain, active compounds read high
Method in brief: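 Strain: cln2 rad14 yeast, altered in cell cycle control and DNA damage repair. Read-out: growth inhibition vs vehicle.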

[11] = NCI Yeast Anticancer Drug Screen. Data for the bub3 strain (AID 167); conditions: S. cerevisiae bub3 mutant strain, active compounds read high
Method in brief: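 Compounds were applied to a genetically altered yeast strain carrying a cell-cycle control defect. Growth inhibition was scored against vehicle-treated controls.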

[12] = NCI Yeast Anticancer Drug Screen. Data for the wt2 strain (AID 169);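 also: 0% = growth of vehicle-treated yeast cultures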; conditions: S. cerevisiae wt2 strain growth inhibition, active compounds read high
Method in brief: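 Growth of compound-treated yeast is measured and expressed as inhibition relative to vehicle-only controls.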

[13] = NCI Yeast Anticancer Drug Screen. Data for the mlh1 strain (AID 171);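 also: 0% = growth of vehicle-treated control cultures of the same strain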; conditions: S. cerevisiae mlh1 strain growth inhibition, active compounds read high
Method in brief: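 Test agents were incubated with yeast bearing a defined DNA damage repair or cell cycle control alteration; values are growth inhibition normalised to vehicle-treated cultures.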

[14] = NCI Yeast Anticancer Drug Screen. Data for the mlh1 rad18 strain (AID 175); conditions: S. cerevisiae mlh1 rad18 strain growth inhibition, active compounds read high
Method in brief: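 A repair-deficient yeast strain is exposed to test compound, and growth is scored relative to vehicle-treated controls.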

[15] = NCI Yeast Anticancer Drug Screen. Data for the rad18 strain (AID 177); conditions: S. cerevisiae rad18 mutant growth inhibition, active compounds read high
Method in brief: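 DNA-repair-defective yeast; compound treatment; growth inhibition scored against vehicle.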

[16] = at 5.0 µM (retest, dose inferred, filed as 0.5)
[17] = at 50.0 µM (retest, dose inferred, filed as 5.0)

Measured: growth inhibition

O=C(Cc1csc2[n+]1C(=O)/C(=C/c1ccc(Cl)cc1)S2)Nc1ccccc1
active: [1]; at 100.0 µM 87% | [3]; at 100.0 µM 75% | [4]; at 100.0 µM 87% | [5]; [17] 98% | [5]; at 50.0 µM 98.5% | [5]; at 100.0 µM 78% | [6]; [17] 99% | [6]; at 50.0 µM 98.8% | [8]; [17] 96% | [8]; at 50.0 µM 98.9% | [10]; [17] 98% | [10]; at 50.0 µM 98.5% | [11]; [16] 97% | [11]; [17] 99% | [11]; at 50.0 µM 98.8% | [12]; at 100.0 µM 82% | [13]; at 100.0 µM 75% | [14]; [17] 98% | [14]; at 50.0 µM 98.3%
inactive: [1]; at 1.2 µM 15% | [1]; at 3.7 µM 4% | [1]; at 11.0 µM 20% | [1]; at 33.0 µM 49% | [2]; at 1.2 µM -84% | [2]; at 3.7 µM -1% | [2]; at 11.0 µM 0% | [2]; at 33.0 µM 16% | [2]; at 100.0 µM 60% | [3]; at 1.2 µM 2% | [3]; at 3.7 µM 8% | [3]; at 11.0 µM 34% | [3]; at 33.0 µM 65% | [4]; at 1.2 µM -1% | [4]; at 3.7 µM 1% | [4]; at 11.0 µM 7% | [4]; at 33.0 µM 54% | [5]; at 1.2 µM -2% | [5]; at 3.7 µM 1% | [5]; [16] 24% | [5]; at 11.0 µM 9% | [5]; at 33.0 µM 43% | [6]; at 1.2 µM -3% | [6]; at 3.7 µM 5% | [6]; [16] 25% | [6]; at 11.0 µM 13% | [6]; at 33.0 µM 39% | [6]; at 100.0 µM 62% | [7]; at 1.2 µM 0% | [7]; at 3.7 µM 4% | [7]; at 11.0 µM 10% | [7]; at 33.0 µM 33% | [7]; at 100.0 µM 69% | [8]; [16] 2% | [9]; at 1.2 µM -6% | [9]; at 3.7 µM -14% | [9]; at 11.0 µM -12% | [9]; at 33.0 µM 8% | [9]; at 100.0 µM 47% | [10]; [16] 42% | [11]; at 1.2 µM -8% | [11]; at 3.7 µM -8% | [11]; at 11.0 µM -7% | [11]; at 33.0 µM 11% | [11]; at 100.0 µM 12% | [12]; at 1.2 µM -3% | [12]; at 3.7 µM -3% | [12]; at 11.0 µM 7% | [12]; at 33.0 µM 60% | [13]; at 1.2 µM -1% | [13]; at 3.7 µM 1% | [13]; at 11.0 µM 8% | [13]; at 33.0 µM 52% | [14]; [16] 20% | [15]; at 1.2 µM 0% | [15]; at 3.7 µM 5% | [15]; at 11.0 µM 21% | [15]; at 33.0 µM 56% | [15]; at 100.0 µM 69%
